Compounds without any hit were thinned out: in the full panel of roughly 83,000, 20% have a hit.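 Negative percent growth values reflect cell death: -40 means 40% of the cells present at the start died, and -100 means all died.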 Calls of active or inactive are those of the source. Rule for the calls: active = growth percent below 10; inactive = the rest.
Legend:
Assay in all cases: NCI-60 one-dose screen, 48 h (100 = growth as untreated, 0 = no growth, -100 = all killed)
Details in all cases: 10 µM
[1] = tested on: NCI-H23 lung
[2] = tested on: NCI-H226 lung
[3] = tested on: NCI-H322M lung
[4] = tested on: HOP-62 NSCLC
[5] = tested on: NCI-H460 lung
[6] = tested on: HOP-92 NSCLC
[7] = tested on: NCI-H522 lung
[8] = tested on: A549/ATCC NSCLC
[9] = tested on: 786-0 renal
[10] = tested on: COLO 205 colon
[11] = tested on: DU-145 prostate
[12] = tested on: K-562 leukemia
[13] = tested on: MALME-3M melanoma
[14] = tested on: MDA-MB-231 breast
[15] = tested on: RXF 393 renal
[16] = tested on: SF-268 CNS
[17] = tested on: SF-295 CNS
[18] = tested on: SF-539 CNS
[19] = tested on: UACC-257 melanoma
[20] = tested on: M14 melanoma

Measured: growth

CC(=O)Nc1ccc(-c2cn(-c3cccc(C(=O)Nc4cc(C(F)(F)F)cc(C(F)(F)F)c4)c3)nn2)cn1
active: [1] -68.6% | [2] -68% | [3] -15.6% | [4] -61.1% | [5] -71.6% | [6] -52% | [7] -11.2% | [8] -26.1% | [9] -42.8% | [10] -62.2% | [11] -47.5% | [12] -66.1% | [13] -48.3% | [14] -72.5% | [15] -69.4% | [16] -7.7% | [17] -89.1% | [18] -83.7% | [19] -4.2% | [20] 4.5%

CN(CCF)c1ccc(/C=C/C(=O)c2ccc(N)cc2O)cc1
inactive: [1] 93.2% | [2] 93.8% | [3] 78.8% | [4] 106% | [5] 71.9% | [6] 94% | [7] 67.5% | [8] 68.8% | [9] 90.5% | [10] 111% | [11] 69.6% | [12] 51.4% | [13] 102% | [14] 95.7% | [15] 82.8% | [16] 93.7% | [17] 80.4% | [18] 83.5% | [19] 96.6% | [20] 107%

CC1=C(C(=O)OC(C)C)C(c2ccc(O)cc2)NC(=S)N1 (stereo not given)
inactive: [1] 98.8% | [2] 99.2% | [3] 102% | [4] 104% | [5] 124% | [6] 112% | [7] 93.1% | [8] 109% | [9] 95.7% | [10] 119% | [11] 100% | [12] 95.2% | [13] 105% | [14] 100% | [15] 97.3% | [16] 111% | [17] 96.6% | [18] 98.2% | [19] 121% | [20] 97%

Reference: PubChem BioAssay (NCI)
